Measurements from PubChem BioAssay (NCI).
Compounds without any hit were thinned out: in the full panel of roughly 79,000, 15% have a hit. Values without a mark were called inactive. Active and inactive are the calls of the source. No stated cut-off is given here; in the data, active means growth inhibition above about 70%; inactive means the rest.

Test: NCI Yeast Anticancer Drug Screen. Data for the mlh1 strain (AID 171);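 further: 0% = growth of vehicle-treated control cultures of the same strain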
Conditions: S. cerevisiae mlh1 strain growth inhibition, active compounds read high
Description: Growth inhibition of yeast strains with defined genetic alterations is measured as a screen for potential anti-cancer activity. Selected strains with alterations in DNA damage repair or cell cycle control were exposed to compounds and growth inhibition was measured relative to vehicle treated controls. The strain used in this assay is mlh1

Row | SMILES | growth inhibition (at 1.2 µM) [%] | growth inhibition (at 3.7 µM) | growth inhibition (at 11.0 µM) | growth inhibition (at 33.0 µM) | growth inhibition (at 100.0 µM)
1 | O=C1c2ccccc2-c2nc3ccccc3nc21 | -31 | -30% | -25% | -1% | 61%
2 | O=Cc1cccc2ccc3ccccc3c12 | 5 | -5% | -2% | 63% | 98% (active)
3 | CC(C)C1=CCC2C(=C1)CCC1C(C)(C(=O)O)CCCC21C (stereo not given) (tested in a mixture with another compound) | 12 | 11% | 6% | 43% | 96% (active)
4 | CCCCCCc1cc(C(=O)OC/C(C)=N/NC(N)=O)c2ccccc2n1 | -3 | -4% | -4% | -5% | -5%
5 | CC1=C(SCCO)C(=O)c2ccccc2C1=O | 0 | -2% | 7% | 8% | 5%
6 | Oc1cccc2c(Cl)ccnc12 | 27 | 99% (active) | 98% (active) | 97% (active) | 99% (active)
7 | COC(=O)C1=C(C)NC(C)=C(C(=O)OCCCN2CCC(c3ccccc3)(c3ccccc3)CC2)C1c1cccc([N+](=O)[O-])c1 (stereo not given) | 1 | 51% | 98% (active) | 98% (active) | 92% (active)
8 | C[C@@H]1C[C@H]2[C@@H]3CCC4=CC(=O)C=C[C@]4(C)[C@@]3(Cl)[C@@H](Cl)C[C@]2(C)[C@@]1(O)C(=O)COP(=O)(O)O | 2 | 3% | 0% | 8% | 12%
